Assay outcomes (PubChem)
CF NFkB inh: inhibitors of PAF-induced NF-kB signaling, primary screen, cell-based, GFP fluorescence, uHTS | KKLEB NF-kB-GFP reporter, GFP fluorescence overnight | inhibition, % at 5 µM | 360,000 tested, 0.86% active | AID 588850, 2011;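 active means at least 50% inhibition at 5 µM, scaled per plate between neutral and stimulator controls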;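 further: PAF is a Pseudomonas aeruginosa culture filtrate used as stimulus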
HIF-2a block: HIF-2a reporter inhibitors, primary screen, luminescence, 786-0 RCC cells; 786-0 RCC cells HIF-2a reporter, luciferase luminescence, overnight; 360,000 tested, 0.72% active; inhibition, % at 18.8 µM;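 active means inhibition of the luminescence signal of 40% or more relative to plate controls, in a single-dose primary screen at 18.75 µM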
TROY signal inh: inhibitors of TROY-driven NF-kB signaling, primary screen, Q293 LMP1-TROYcd cells, NF-kB luciferase, uHTS | Q293 LMP1-TROYcd NF-kB luciferase reporter, 4 h | inhibition, % at 10 µM | 360,000 tested, 0.98% active | AID 1347056, 2019;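 active means compounds whose plate-normalised and pattern-corrected inhibition of the luciferase reporter signal at the single screening dose is 50% or more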
KKLEB cytotox: cytotoxicity in KKLEB CF airway cells, primary screen, cytotoxicity control for CF NF-kB inhibitor project, cell-based, uHTS, fluorescence assay plates. 360,000 tested, 0.36% active. KKLEB CF airway cells viability, ATPlite luminescence, overnight; stronger effect = lower value; cells stimulated with P. aeruginosa culture filtrate. activity change (cytotoxicity), % at 5 µM. AID 602141, 2011;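 active means corrected activity change at or below -50% at 5 µM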
Peg3 prom inh: Peg3 promoter-driven luciferase inhibitors, primary screen, cell-based, HeLa, luciferase luminescence | 360,000 tested, 1.7% active | HeLa PEG-Prom luciferase reporter, overnight | AID 588405, 2011 | inhibition, % at 20 µM;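 active means inhibition of at least 50% at 20 µM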
TWEAK Fn14 block: inhibitors of TWEAK-Fn14 signaling, primary screen, luciferase reporter cells, uHTS; TWEAK-stimulated Fn14 reporter cells, luciferase luminescence, 8 h; inhibition, % at 10 µM; 360,000 tested, 2% active; AID 1159606, 2016; in the data active means inhibition above about 50%
CF NFkB conf: inhibitors of PAF-induced NF-kB signaling, retest, confirmation, cell-based, GFP fluorescence, single concentration; shares compounds with CF NFkB inh; KKLEB CF airway cells, overnight; inhibition, % at 5 µM; 1,300 tested, 64% active; AID 602472, 2012; in the data active means inhibition above about 40%;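 further: stimulus PAF is a Pseudomonas aeruginosa filtrate and not platelet activating factor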
Mdm2 MdmX conf: retested Mdm2-MdmX interaction blockers, confirmation, cell-based, luminescence, single concentration, set 2 | shares compounds with HIF-2a block | SaOS-2 split-luciferase Mdm2/MdmX complementation | inhibition, % at 8 µM | 740 tested, 99% active;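 active means mean inhibition of the luminescence signal across two replicates at or above 26 percent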
HIF-2a inh conf: HIF-2a reporter inhibitor retest, confirmation, luminescence, 786-0 RCC cells; inhibition, % at 18.8 µM; HIF-2a luciferase reporter luminescence, overnight; 1,800 tested, 56% active; shares compounds with HIF-2a block;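 active means mean inhibition across four replicates of at least 40 percent at the single tested concentration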
HIF-1a cs: HIF-1a luciferase reporter signal reduction – MiaPaCa-2 cells, single concentration, counter-screen for HIF-2a inhibitor project, confirmation | 1,800 tested, 72% active | MiaPaCa-2 HIF-1a luciferase reporter, desferoxamine, overnight | AID 651589, 2012 | inhibition, % at 18.8 µM | shares compounds with HIF-2a block;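 active means mean inhibition of the reporter signal across four replicates at the single tested dose of 50% or more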
Each line names hits and unclear results; the compound was inactive in the other large screens (follow-up assays come after a bar, where shown). Only some compounds are listed: those with a hit (about 4% of all), similar ones and a draw of the others.

O=S1(=O)CCC(NC(=S)SCCOc2ccccc2)C1 (centres undefined)	CF NFkB inh 58, HIF-2a block 50, TWEAK Fn14 block 70 | CF NFkB conf 86 | HIF-2a inh conf 48 | HIF-1a cs 67
Cc1cccc(CS(=O)(=O)c2ncc(Cl)c(C(=O)NCc3ccccc3)n2)c1	CF NFkB inh 86, HIF-2a block 69, TROY signal inh 63, Peg3 prom inh 97, TWEAK Fn14 block 97 | CF NFkB conf 82 | HIF-2a inh conf 69 | HIF-1a cs 62
CC(=O)Nc1ccc(Nc2nc(-c3sc(NC(C)=O)nc3C)cs2)cc1	CF NFkB inh 67, HIF-2a block 68 | CF NFkB conf 87 | HIF-2a inh conf 66 | HIF-1a cs 91
Cc1[nH]c(C)c(S(=O)(=O)Nc2cccc(Cl)c2C)c1C(=O)N1CCCC1	none
Cn1c(N)c(C(=O)COC(=O)c2ccccc2C(=O)c2ccc(Cl)c([N+](=O)[O-])c2)c(=O)n(C)c1=O	CF NFkB inh 65, HIF-2a block 71, TROY signal inh 65, Peg3 prom inh 96, TWEAK Fn14 block 88 | CF NFkB conf inactive | HIF-2a inh conf inactive | HIF-1a cs 93
CCOC(=O)COc1ncn(-c2ccccc2)n1	none
O=C(NCCCn1ccnc1)c1nc(Cn2cc(Br)cn2)no1	none
COCCNC(=O)C1(C)CCCN(C(=O)Cc2ccc3ccccc3c2)C1 (centres undefined)	none
COc1ccccc1CNC(=O)COC(=O)c1ccccc1-c1ccccc1	none
C=C1C(=O)C23C(O)C1CCC2C12COC3(O)C(O)C1C(C)(C)CCC2O (centres undefined)	CF NFkB inh 82, HIF-2a block 95, Peg3 prom inh 94, TWEAK Fn14 block 75 | CF NFkB conf 70 | HIF-2a inh conf 94 | HIF-1a cs 105
O=C(c1ccc(S(=O)(=O)c2cccc(Cl)c2)c([N+](=O)[O-])c1)N1CCN(Cc2ccccc2)CC1	CF NFkB inh 78, TWEAK Fn14 block 84 | CF NFkB conf inactive | Mdm2 MdmX conf 101
CN(C)CCCN(C(=O)CCS(=O)(=O)c1ccccc1)c1nc2cc3c(cc2s1)OCO3	CF NFkB inh 96, HIF-2a block 62, TROY signal inh 56, Peg3 prom inh 107, TWEAK Fn14 block 69 | CF NFkB conf 104 | HIF-2a inh conf inactive | HIF-1a cs 102
CCCN1C(=O)CC(c2ccc(OC)c(OC)c2)C1=O (centres undefined)	none
COc1ccc(Cc2ccccc2C(=O)O)cc1	none
O=C(N/N=C/c1ccc(Cl)cc1)c1n[nH]c2c1CCCC2	none
O=C(O)CSc1nc2ccc(C(=O)c3ccccc3)cc2[nH]1	none
CN(Cc1ccccc1)C(=O)[C@@H]1CCCN1C(=O)[C@@H]1CCCN1C(=O)c1ccccc1	none (no result: CF NFkB inh, KKLEB cytotox, Peg3 prom inh)
N#Cc1c(Oc2ccc3ccccc3c2)sc(C(=O)c2ccccc2)c1N	CF NFkB inh 51, HIF-2a block 42 | CF NFkB conf inactive | HIF-2a inh conf inactive | HIF-1a cs inactive
CC(=C/c1ccccc1)/C=N/n1c(-c2ccncc2)n[nH]c1=S	CF NFkB inh 76, TROY signal inh 52, TWEAK Fn14 block 78 | CF NFkB conf 78 | Mdm2 MdmX conf 89
Cc1cc(C(=O)Cn2ncc(Cl)c(Cl)c2=O)c(C)n1CC(F)(F)F	CF NFkB inh 77, HIF-2a block 94, TROY signal inh 64, Peg3 prom inh 100, TWEAK Fn14 block 95 | CF NFkB conf inactive | HIF-2a inh conf inactive | HIF-1a cs 103
CCOC(=O)N1C(=O)[C@@](c2ccc(Cl)cc2)(C(C)C)N1C(=O)OCC	CF NFkB inh 70, HIF-2a block 68, Peg3 prom inh 100, TWEAK Fn14 block 76 | CF NFkB conf inactive | HIF-2a inh conf 58 | HIF-1a cs 85
CN1CCN(S(=O)(=O)c2ccc(Sc3nnnn3-c3ccccc3)c([N+](=O)[O-])c2)CC1	CF NFkB inh 88, HIF-2a block 67, Peg3 prom inh 91, TWEAK Fn14 block 100 | CF NFkB conf 64 | Mdm2 MdmX conf 102 | HIF-2a inh conf inactive | HIF-1a cs 100
O=C(NOCc1ccccc1)c1ccccc1	none
CC(C)c1cc(C(=O)NCc2ccc(F)cc2)c(N)s1	none (no result: CF NFkB inh, TROY signal inh, KKLEB cytotox, Peg3 prom inh, TWEAK Fn14 block)
O=C(COC(=O)c1ccccc1C(=O)c1ccc(Cl)c([N+](=O)[O-])c1)NC1CCCCCC1	CF NFkB inh 86, HIF-2a block 93, TROY signal inh 78, Peg3 prom inh 104, TWEAK Fn14 block 98 | CF NFkB conf 106 | Mdm2 MdmX conf 103 | HIF-2a inh conf inactive | HIF-1a cs 106
CCCc1nc2ccccc2c(=O)n1CCc1ccccc1	none
O=C(Nc1ccccc1)OCCc1ccccn1	none
O=C1N=C(N2CCCCC2)S/C1=C\c1ccncc1	none
CN(c1ccccc1)c1ccc(/C=C/[N+](=O)[O-])cc1	CF NFkB inh 65, HIF-2a block 92, TROY signal inh 89, Peg3 prom inh 103, TWEAK Fn14 block 103 | CF NFkB conf inactive | HIF-2a inh conf 85 | HIF-1a cs 105
COc1cc(-c2nc(-c3ccc(NC(=O)c4ccc5c(c4)OCO5)cc3)no2)cc(OC)c1OC	CF NFkB inh 58 | CF NFkB conf 42 | Mdm2 MdmX conf 88
Cc1nn(-c2ccccc2)c(Cl)c1C(=O)N1CCN(c2ncnc3c2cnn3-c2ccccc2)CC1	CF NFkB inh 63, TROY signal inh 85, Peg3 prom inh 114, TWEAK Fn14 block 106 | CF NFkB conf 73 | Mdm2 MdmX conf 100
